Compound activity as filed in PubChem BioAssay.
D1 antagonist: antagonists of human D1 dopamine receptor; HEK293 TREx D1 cells, calcium flux, dopamine EC80; hits give low values; activity change, negative = inhibition, % at 10 µM; actives 3.2% (n = 360,000); AID 504652; in the data active = activity change below about -30%; also: % is scaled to controls: 0 for no effect and ±100 for the full control effect
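Antagonism measured as reduced calcium response to an EC80 dopamine addition following 180 s compound pre-read; cells were inducible HEK293 Trex D1 plated overnight at 30 C, read kinetically at 1 cycle/sec.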
DRD3 agonist: agonists of human D3 dopamine receptor | actives 0.58% (n = 410,000) | D3R DiscoveRx beta-arrestin cells, luminescence, 90 min | max activation, % | P35462; in the data active = max activation above about 30%; also: 0% is about no effect
Target sequence (P35462 whole entry, looked up): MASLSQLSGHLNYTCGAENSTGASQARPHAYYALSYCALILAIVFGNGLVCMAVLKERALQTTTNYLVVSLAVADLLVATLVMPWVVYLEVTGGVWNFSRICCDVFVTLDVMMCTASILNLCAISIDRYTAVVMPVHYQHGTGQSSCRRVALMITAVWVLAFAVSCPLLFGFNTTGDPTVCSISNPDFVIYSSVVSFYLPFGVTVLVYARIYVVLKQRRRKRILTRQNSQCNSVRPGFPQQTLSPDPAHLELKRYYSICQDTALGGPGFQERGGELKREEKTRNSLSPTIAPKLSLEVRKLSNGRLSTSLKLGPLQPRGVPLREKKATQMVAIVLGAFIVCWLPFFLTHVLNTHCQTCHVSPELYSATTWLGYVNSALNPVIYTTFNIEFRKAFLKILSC
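Agonist mode: compounds and dopamine controls were applied to plated cells for 90 min at 37 degrees C after an overnight attachment at 1500 cells/well. Luminescent read-out followed 30 - 60 minutes at room temperature with DiscoveRx detection reagent.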
D1 agonist: agonists of human D1 dopamine receptor | activation, % at 2 µM | actives 1% (n = 360,000) | HEK293 T-REx D1 cells, calcium flux, agonist mode | AID 504660 | P21728; in the data active = activation above about 30%; also: 0% is about no effect
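Agonism was scored from calcium flux recorded over 180 s (1 read/s) after pintool compound addition, following a 10-cycle baseline. Cells were inducible force-coupled HEK293 TREx D1, plated overnight at 30 C and loaded with no-wash calcium dye.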
DRD3 antagonist: blocks the human D3 dopamine receptor | P35462 | D3R cells, DiscoveRx beta-arrestin luminescence, antagonist mode; hits give low values | max response, negative = inhibition, % | actives 2.5% (n = 360,000) | AID 652054; in the data active = max response below about -50%; inconclusive = no clear call, values can overlap the other calls; also: % is scaled to controls: 0 for no effect and ±100 for the full control effect
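Cells plated overnight at 1500 cells/well, then exposed to library compounds with dopamine controls for 90 minutes at 37 degrees C. DiscoveRx reagent added for 30–60 minutes at room temperature; luminescence read, quantitative HTS format.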
D1 PAM: potentiators of human D1 dopamine receptor | P21728 | HEK293 TREx D1 cells, calcium flux, dopamine EC20 potentiation | potentiation, % at 10 µM | actives 0.036% (n = 360,000) | AID 504651; in the data active = potentiation above about 30%; also: 0% is about no effect
Starred values were filed as active, the others as inactive; ? = inconclusive; . = no result given. A selection: hits, their analogues and other compounds. The true share with any hit is near 6.1%.

SMILES	D1 antagonist	DRD3 agonist	D1 agonist	DRD3 antagonist	D1 PAM
COc1ccc2c(c1)c1c(c(=O)n(-c3ccc(OC)c(OC)c3)c(=O)n1Cc1ccc(F)cc1)n2C	13	-8	3	.	-2
Cc1ccc(S(=O)(=O)N2CCCCC2C(=O)N2CCN(Cc3ccccc3)CC2)cc1 (stereo unspecified)	2	-45	1	-52*	-7
CC(=O)Nc1ccc(OCC(O)CN2CCN(c3ccc(F)cc3)CC2)cc1 (stereo unspecified)	-2	5	0	?	-2
CCc1nnc(NC(=O)CSc2ncnc3scc(-c4ccc(C)cc4)c23)s1	-2	51*	1	30	1
COc1ccc(C2CC(c3ccccc3O)=NN2c2ccccc2)cc1 (stereo unspecified)	.	10	.	9	.
CCOc1ccccc1NC(=O)c1cc2cc(C)ccc2n1C	-7	8	3	.	7
CCNC(=S)NNC(=O)c1cc(-c2ccc(OCC)cc2)nc2ccccc12	-33*	11	8	-7	-6
CCn1c(=O)cc(N2CCC3(CC2)OCCO3)[nH]c1=O	-60*	-6	4	-23	-6
CCCCNc1nc(Oc2ccc(OCC)nn2)nc(N2CCOCC2)n1	-7	2	5	.	1
Cc1ccc(S(=O)(=O)/N=C(/NC(=S)Nc2ccccc2)c2ccccc2)cc1	13	2	0	5	-2
Clc1cccc(OCCN2CCN(CCOc3cccc(Cl)c3)CC2)c1	-17	58*	4	-21	-15
COc1c2ccc(C(=O)NCCCCc3ccccc3)cc2nn1C	-35*	3	3	0	-8
O=[N+]([O-])c1ccc(NN=Cc2ccccc2O)nc1	.	-6	.	-4	.
Cc1cccc(CCNC(=O)CCc2c(C)nc3c(c(C)nn3-c3ccccc3)c2C)c1	0	-2	8	.	-1
O=C(NCC(c1ccc(F)cc1)N1CCOCC1)c1ccccc1F (stereo unspecified)	-39*	-3	1	10	-9
Cn1c(=O)cc(OCCCC(=O)Nc2ccc(F)cc2)c2ccccc21	-6	-16	0	.	-5
O=C(c1nnsc1S(=O)c1ccc(Cl)cc1)N1CCOCC1 (stereo unspecified)	18	-13	5	-51*	8
CNCCC=C1c2ccccc2C=Cc2ccccc21	.	-81	.	-77*	.
CCCCCC/C(=N\NS(C)(=O)=O)c1ccccc1	-68*	4	-1	-10	29
Cc1ccc(C(=O)N2CCN(Cc3ccc4c(c3)OCO4)CC2)c(Cl)c1	6	-24	0	-86*	-7
O=C(NCc1ccc2c(c1)OCO2)c1ccc(Br)cc1	-13	47*	1	-15	-3
Cc1c(O)c(=O)n(-c2ccccc2)n1C	-25	-68	1	-57*	7
CCOC(=O)c1sc(=S)n(C)c1C	2	0	2	0	2
CSc1nc(-c2ccco2)cc(C(F)(F)F)c1C#N	1	3	5	11	0
O=C1c2cc(F)ccc2OC2(CCNCC2)C12CC(c1ccccc1)=NO2 (stereo unspecified)	-13	-14	43*	25	-3
SMILES	D1 antagonist	DRD3 agonist	D1 agonist	DRD3 antagonist	D1 PAM
Cc1cccc(-c2noc(CNC(=O)COc3ccccc3C)n2)c1	16	-4	3	-15	1
COc1ccc2c(=O)cc(CO)oc2c1	.	38*	.	0	.
COc1cc(C)ccc1OCC(=O)NC1CCCCCC1	-30*	0	2	30	-2
O=C(NC1CCN(c2ncccn2)CC1)c1cccc(F)c1	-22	0	3	4	-2
COc1ccc(/C(C)=N/Nc2ccc(C(=O)O)cc2)cc1OC	-31*	1	3	7	8
CC(C)C[C@@H](CSc1ccccc1)N1CCN(CCc2ccccc2)CCC1=O	-4	-31	5	-56*	6
